# Laboratory results: the supplement of paper PMC6411743
# ± gives the standard deviation of the averaged measurements. Targets with the largest changes are over-represented here; the source holds about 6,200 in all.
# Tests used:
# Assay in all cases: NP40-soluble protein abundance relative to vehicle (solubility fold change) (ratio); higher = more soluble protein in presence of AMP-PNP
# [1] = molecular target: A0A024R216|Q9Y3E1 (UniProt Q9Y3E1)
# Outline: (§1)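 Across three independent experiments, values are fold changes against the detergent-processed vehicle for each replicate, based on vsn-normalised intensities. The samples were Jurkat crude lysate treated with eight concentrations (0.1 to 10 mM) for 10 min at room temperature and then 3 min at 37 °C. Lysate was solubilised with 0.8% NP40 and benzonase, ultracentrifuged, and the supernatant analysed by TMT-labelled LC-MS/MS.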
# [2] = molecular target: A0A024RAC6 (UniProt Q14241)
# Outline: as §1
# [3] = molecular target: A0A075B738|P16284|P16284-6 (UniProt P16284)
# Outline: as §1
# [4] = molecular target: T1, A0A087WUL0|Q3LXA3 (UniProt Q3LXA3)
# T1 sequence (whole entry): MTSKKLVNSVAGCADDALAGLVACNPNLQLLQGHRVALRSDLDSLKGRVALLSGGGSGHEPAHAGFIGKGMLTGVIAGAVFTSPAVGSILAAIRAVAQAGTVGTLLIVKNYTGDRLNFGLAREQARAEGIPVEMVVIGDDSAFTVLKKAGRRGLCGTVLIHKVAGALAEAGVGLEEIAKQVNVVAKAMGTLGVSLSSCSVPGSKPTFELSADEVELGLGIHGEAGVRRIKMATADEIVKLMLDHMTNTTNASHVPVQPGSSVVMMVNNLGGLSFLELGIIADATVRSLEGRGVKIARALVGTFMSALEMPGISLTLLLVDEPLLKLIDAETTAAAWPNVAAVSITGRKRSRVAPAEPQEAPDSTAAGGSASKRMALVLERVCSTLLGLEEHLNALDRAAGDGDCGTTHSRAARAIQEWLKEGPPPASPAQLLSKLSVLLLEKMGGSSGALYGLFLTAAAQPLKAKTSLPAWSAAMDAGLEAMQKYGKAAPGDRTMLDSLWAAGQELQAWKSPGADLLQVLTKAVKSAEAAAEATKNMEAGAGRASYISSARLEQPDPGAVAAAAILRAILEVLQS
# Outline: as §1
# [5] = molecular target: T2, A0A087WUT6|O60841 (UniProt O60841)
# T2 sequence (whole entry): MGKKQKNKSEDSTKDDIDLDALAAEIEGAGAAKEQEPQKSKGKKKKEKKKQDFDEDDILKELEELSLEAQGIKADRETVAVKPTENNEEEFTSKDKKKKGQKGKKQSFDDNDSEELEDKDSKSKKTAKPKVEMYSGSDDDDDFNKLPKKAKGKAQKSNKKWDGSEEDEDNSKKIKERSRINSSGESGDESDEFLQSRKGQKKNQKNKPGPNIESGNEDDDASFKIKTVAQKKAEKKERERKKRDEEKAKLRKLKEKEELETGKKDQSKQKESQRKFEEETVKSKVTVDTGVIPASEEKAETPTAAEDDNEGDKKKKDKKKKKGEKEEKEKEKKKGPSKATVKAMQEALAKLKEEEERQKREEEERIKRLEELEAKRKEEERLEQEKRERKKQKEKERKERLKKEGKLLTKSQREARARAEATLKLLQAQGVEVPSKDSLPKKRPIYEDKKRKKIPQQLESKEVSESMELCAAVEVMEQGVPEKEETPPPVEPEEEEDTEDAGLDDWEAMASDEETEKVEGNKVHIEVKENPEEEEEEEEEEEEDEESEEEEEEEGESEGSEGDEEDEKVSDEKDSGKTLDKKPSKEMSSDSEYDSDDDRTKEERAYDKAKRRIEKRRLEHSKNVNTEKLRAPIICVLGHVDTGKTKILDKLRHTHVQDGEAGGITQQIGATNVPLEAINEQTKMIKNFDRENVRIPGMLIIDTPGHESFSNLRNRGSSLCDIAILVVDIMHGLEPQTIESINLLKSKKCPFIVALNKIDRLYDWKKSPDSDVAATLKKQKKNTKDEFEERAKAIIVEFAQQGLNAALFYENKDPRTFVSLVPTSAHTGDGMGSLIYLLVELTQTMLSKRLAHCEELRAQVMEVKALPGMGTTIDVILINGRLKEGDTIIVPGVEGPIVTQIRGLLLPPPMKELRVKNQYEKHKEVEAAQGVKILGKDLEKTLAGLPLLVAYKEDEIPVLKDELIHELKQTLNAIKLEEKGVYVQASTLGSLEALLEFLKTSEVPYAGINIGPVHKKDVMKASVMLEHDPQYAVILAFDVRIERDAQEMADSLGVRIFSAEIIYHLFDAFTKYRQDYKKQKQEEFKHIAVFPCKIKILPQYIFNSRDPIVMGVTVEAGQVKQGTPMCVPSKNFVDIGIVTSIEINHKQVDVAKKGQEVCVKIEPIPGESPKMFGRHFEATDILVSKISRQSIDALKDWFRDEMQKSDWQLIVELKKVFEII
# Outline: as §1
# Chain of A0A024RAC6 (Q14241 whole entry): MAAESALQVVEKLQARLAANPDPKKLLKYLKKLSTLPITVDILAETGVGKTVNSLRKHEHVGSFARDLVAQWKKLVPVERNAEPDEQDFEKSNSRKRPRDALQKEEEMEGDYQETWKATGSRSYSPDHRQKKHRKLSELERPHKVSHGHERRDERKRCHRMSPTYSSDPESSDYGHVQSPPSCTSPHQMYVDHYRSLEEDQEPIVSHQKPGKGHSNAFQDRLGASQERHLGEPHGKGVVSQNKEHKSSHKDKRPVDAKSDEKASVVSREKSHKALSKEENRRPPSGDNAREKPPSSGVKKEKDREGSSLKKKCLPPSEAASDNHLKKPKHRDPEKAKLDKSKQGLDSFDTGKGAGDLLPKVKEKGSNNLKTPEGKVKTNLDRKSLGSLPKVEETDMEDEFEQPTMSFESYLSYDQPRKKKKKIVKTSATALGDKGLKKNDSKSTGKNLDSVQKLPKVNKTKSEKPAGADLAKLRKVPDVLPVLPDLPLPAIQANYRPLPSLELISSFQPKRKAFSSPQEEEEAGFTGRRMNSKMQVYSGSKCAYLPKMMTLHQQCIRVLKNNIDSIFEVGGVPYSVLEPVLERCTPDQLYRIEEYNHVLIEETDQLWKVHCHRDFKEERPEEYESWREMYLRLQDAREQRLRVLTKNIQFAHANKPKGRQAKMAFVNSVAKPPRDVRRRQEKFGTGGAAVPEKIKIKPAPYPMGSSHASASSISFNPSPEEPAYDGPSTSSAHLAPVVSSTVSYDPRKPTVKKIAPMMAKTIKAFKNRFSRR
# Chain of A0A024R216|Q9Y3E1 (Q9Y3E1 whole entry, one chain of several): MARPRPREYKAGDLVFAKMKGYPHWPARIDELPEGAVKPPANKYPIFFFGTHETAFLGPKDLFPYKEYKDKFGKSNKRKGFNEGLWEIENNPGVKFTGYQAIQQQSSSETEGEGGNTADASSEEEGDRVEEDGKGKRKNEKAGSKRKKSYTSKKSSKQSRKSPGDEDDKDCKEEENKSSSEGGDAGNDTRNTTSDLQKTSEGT
compound,measurement,setting,value
Nc1ncnc2c1ncn2[C@@H]1O[C@H](COP(=O)(O)OP(=O)(O)NP(=O)(O)O)[C@@H](O)[C@H]1O [adenylyl imidodiphosphate],NP40-soluble protein abundance,[1]; concentration: 1mM,1 ± 0.031
same,NP40-soluble protein abundance,[1]; concentration: 2mM,1.1 ± 0.17
same,NP40-soluble protein abundance,[1]; concentration: 4mM,1.05 ± 0.074
same,NP40-soluble protein abundance,[1]; concentration: 6mM,1.16 ± 0.074
same,NP40-soluble protein abundance,[1]; concentration: 8mM,1.11 ± 0.06
same,NP40-soluble protein abundance,[1]; concentration: 10mM,1.17 ± 0.14
same,NP40-soluble protein abundance,[2]; concentration: 1mM,1.05 ± 0.014
same,NP40-soluble protein abundance,[2]; concentration: 2mM,1.13 ± 0.076
same,NP40-soluble protein abundance,[2]; concentration: 4mM,1.06 ± 0.029
same,NP40-soluble protein abundance,[2]; concentration: 6mM,1.08 ± 0.044
same,NP40-soluble protein abundance,[2]; concentration: 8mM,1.06 ± 0.022
same,NP40-soluble protein abundance,[2]; concentration: 10mM,1.09 ± 0.019
same,NP40-soluble protein abundance,[3]; concentration: 1mM,1.02 ± 0.027
same,NP40-soluble protein abundance,[3]; concentration: 2mM,1.08 ± 0.095
same,NP40-soluble protein abundance,[3]; concentration: 4mM,1.01 ± 0.033
same,NP40-soluble protein abundance,[3]; concentration: 6mM,0.995 ± 0.011
same,NP40-soluble protein abundance,[3]; concentration: 8mM,0.98 ± 0.013
same,NP40-soluble protein abundance,[3]; concentration: 10mM,0.994 ± 0.032
same,NP40-soluble protein abundance,[4]; concentration: 1mM,1.02 ± 0.024
same,NP40-soluble protein abundance,[4]; concentration: 2mM,1.05 ± 0.05
same,NP40-soluble protein abundance,[4]; concentration: 4mM,1.03 ± 0.054
same,NP40-soluble protein abundance,[4]; concentration: 6mM,0.997 ± 0.01
same,NP40-soluble protein abundance,[4]; concentration: 8mM,0.963 ± 0.027
same,NP40-soluble protein abundance,[4]; concentration: 10mM,1.02 ± 0.036
same,NP40-soluble protein abundance,[5]; concentration: 1mM,1.05 ± 0.012
same,NP40-soluble protein abundance,[5]; concentration: 2mM,1.02 ± 0.018
same,NP40-soluble protein abundance,[5]; concentration: 4mM,1.02 ± 0.017
